This is a sample that favours compounds with a hit; in the whole collection about 11% have one here.
Tau fibril ThT: tau fibrillization inhibition (ThT binding); P10636; recombinant tau K18 P301L, heparin-induced fibrillization, ThT fluorescence; Potency, µM (highest dose often 57.4 µM), inactives show at the highest dose activity, negative = inhibition, most hits filed as inhibitors; 2.1% of 270,000 active; also: potency is read from the fitted curve at half-maximal effect; nearly all actives have a fitted effect of over 55% in size
Target sequence (P10636 561-689 P618L limits assumed): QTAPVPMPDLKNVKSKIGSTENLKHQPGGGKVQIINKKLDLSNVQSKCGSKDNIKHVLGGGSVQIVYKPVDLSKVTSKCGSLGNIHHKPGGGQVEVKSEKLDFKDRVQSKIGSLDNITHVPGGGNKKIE
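Using a mix of unlabeled (15 uM) and Alexa 594-labeled (0.24 uM) tau K18 P301L, heparin-triggered fibrillization over 6 hr at 37 C was scored by ThT fluorescence.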
Sfp inh: Sfp phosphopantetheinyl transferase inhibition; Biochemical Sfp PPTase activity, qHTS; Potency, µM, without a hit: largest response in the series, negative = inhibition, usual class: inhibitors; 3.5% of 310,000 active; AID 1490;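 also: the enzyme is Sfp with the accession as filed and its product quenches rhodamine fluorescence; potency is read from the fitted curve at half-maximal effect; 0% = enzyme reaction without inhibitor and -100% = no enzyme wells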
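Fluorescence-quenching assay with 15 nM Sfp, 5 uM rhodamine-CoA and 12.5 uM BHQ-2-labelled ybbR peptide in pH 7.6 Hepes/MgCl2 buffer. Enzyme was pre-incubated with compound for 15 min at room temperature. Rate was taken from the 30-min fluorescence change (525/598 nm).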
G9a block: G9a (human) methyltransferase inhibition. G9a H3K9 monomethylation, AlphaScreen, 2 h. Potency, µM (series often up to 102 µM), for the others: at the highest dose activity, negative = inhibition, hits mostly inhibitors. 8.8% of 350,000 active; also: potency is read from the fitted curve at half-maximal effect; nearly all actives have a fitted effect of over 75% in size
Target sequence (Q96KQ7 913-1193 limits assumed): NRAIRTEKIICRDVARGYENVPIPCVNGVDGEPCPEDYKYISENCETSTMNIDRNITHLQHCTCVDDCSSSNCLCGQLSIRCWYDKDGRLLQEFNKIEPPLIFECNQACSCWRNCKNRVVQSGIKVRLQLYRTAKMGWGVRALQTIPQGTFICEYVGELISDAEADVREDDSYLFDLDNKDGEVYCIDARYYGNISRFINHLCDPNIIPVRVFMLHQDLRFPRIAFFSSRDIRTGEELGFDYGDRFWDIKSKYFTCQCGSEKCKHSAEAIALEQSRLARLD
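Step 1: enzyme (final 20 nM) with compound, 15 min RT. Step 2: substrate peptide 500 nM and SAM 20 uM, 2 h RT. Step 3: anti-H3K9me1 antibody and AlphaScreen beads, 10 min, then plate read.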
Tau FP inhib: blocks human tau fibril formation measured by polarization; P10636; K18 P301L tau heparin fibrillization, Alexa594 FP, 6 h; Potency, µM (top dose mostly 57.7 µM), for the others: at the top dose activity, negative = inhibition, actives largely listed as inhibitors; 0.39% of 280,000 active; AID 1468; also: potency is read from the fitted curve at half-maximal effect; nearly all actives have a fitted effect of over 55% in size
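Recombinant K18 P301L […], labeled with Alexa 594 at 0.24 uM over 15 uM unlabeled; heparin inducer 20 uM final; 37 C, 6 hr; FP endpoint.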
Coupling enz: inhibits coupling enzyme system, counter-screen for aldolase hits | 0.67% of 290,000 active | AID 2472 | coupling enzyme system counterscreen, AmpLite Red fluorescence | activity change, negative = inhibition, % at 58.2 µM, hits read low; in the data active = activity change below about -30%
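Fluorescence at 525 nm excitation and 598 nm emission measured inhibition of the coupled detection system without aldolase. Compounds (at 57.5 uM final) were preincubated 10 min at room temperature with coupling enzyme reagent before a 20 min substrate/AmpLite Red step.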
Tau fluor counter: counter-screen for tau fibril formation inhibitors; tau K18 P301L Alexa594 fluorescence, heparin fibrillization; Potency, µM (series often up to 57.7 µM), without a hit: top-dose activity change, negative = decrease; 0.93% of 280,000 active; also: potency is read from the fitted curve at half-maximal effect; nearly all actives have a fitted effect of over 55% in size
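Human tau K18 P301L (15 uM unlabeled, 0.24 uM Alexa 594-labeled) in 100 mM sodium acetate pH 7 with 20 uM heparin, 6 hr at 37 C. ThT 30 uM added, 1 hr ambient; Alexa 594 FP and total fluorescence read at 555/632 nm.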
* = called active by the depositor; ? = inconclusive; · = no result shown; ! = a repeat was not active; [ ] = remark or other dose. Unless noted, calls follow the shape of the dose curve; as a rule, active = well fitted curve in the direction sought with a large enough effect; inconclusive = small, poorly fitted or top-dose-only effect, or another doubt; inactive = no such curve, though single readings can be large; an effect the other way counts as inactive or inconclusive. Unless noted, % is scaled to controls: 0 for no effect and ±100 for the full control effect.

SMILES | Tau fibril ThT | Sfp inh | G9a block | Tau FP inhib | Coupling enz | Tau fluor counter
CCS(=O)(=O)c1cc([N+](=O)[O-])c(Sc2ccccc2NC(C)=O)s1 | · | 0.45µM* | 1.1µM* | -4% | 0 | ?
O=C1Nc2cc(C(=O)NCCN3CCCCCC3)ccc2S/C1=C\c1ccccc1 | · | 40µM* | 45µM* | · | · | ·
COc1ccc(/C=N/N2CCN(c3ccccc3OC)CC2)cc1OC | ? | 19% | 45µM* | 8% | 2 | -22%
S=c1[nH]nc(Cc2ccccc2)n1-c1ccc(Cl)cc1 | 12% | 14% | ? | 2% | 4 | 11%
Cc1nc2c(C(=O)NCc3ccccc3Cl)c[nH]n2c(=O)c1Cl | ? | -8% | 16µM* | -3% | 2 | -21%
O=C(CN1CCCc2ccccc21)NCCc1ccc(F)cc1 | -14% | 79µM* | 12%[59 µM] | -8% | 4 | -24%
CCOC(=O)c1ccc(NC(=O)c2c(NCc3cccs3)sc3c2CCCCC3)cc1 | 22µM* | · | 7.9µM* | ? | · | -26%
CN1CCN(C(=O)C2CCCN(S(=O)(=O)c3ccc(Cl)cc3)C2)CC1 (centres undefined) | · | -25% | 10µM* | · | · | ·
O=S(=O)(Nc1ccncc1Cl)c1ccc2ccccc2c1 | -1% | 2% | 45µM* | -8% | 13 | -1%
COCCCNCC(=O)Nc1ccc(OC(F)(F)F)cc1 | -2% | 2% | 8.9µM* | -1% | -3 | 0%
COC(=O)c1c(C(=O)OC)c2ccccn2c1C(=O)c1ccccc1 | · | 11% | -10% | · | -2 | ·
CN1CCN(c2ncc3nc(-c4cc(F)cc(F)c4)c(=O)n(CCc4ccccc4)c3n2)CC1 | · | -5% | -8%[0.501 µM] | · | 7 | ·
COc1ccc(/C=C/C(=O)Nc2sc(Cc3ccccc3)c(C)c2C(N)=O)cc1 | -4% | 4% | -21%[59 µM] | -6% | -1 | -16%
CC1CCC2(CC1)NC(=S)N(c1ccccc1)N2 (centres undefined) | ? | 56µM* | 6.3µM* | -5% | 5 | -20%
O=C(C1CCN(Cc2ccc(OCc3ccccc3)cc2)CC1)N1CCCC1 | 14% | ? | 14µM* | 7% | -4 | 11%
O=C(CSc1nc2nc(-c3cccs3)cc(C(F)(F)F)c2c(=O)[nH]1)C(F)(F)F | · | 79µM* | 79µM* | · | 3 | ·
Cc1nc(N=Nc2ccc(O)cc2)n[nH]1 | -14% | ? | -119%[59 µM] | -7% | 3 | -2%
CCCNc1ncnc2c1c(-c1ccccc1)cn2-c1ccccc1 | -18% | · | 0%[59 µM] | -3% | · | -11%
Cc1ccc(NC(=O)c2ccccc2)cc1-n1cnnn1 | ? | -22% | 14µM* | -7% | -14 | -41%
CCC1=Nc2cc(C(=O)N3CCC(C)CC3)ccc2Sc2ccc(C)cc21 | -16% | · | -36%[59 µM] | -5% | · | -5%
O=C(NCc1ccc2c(c1)CCN2C(=O)c1ccncc1)c1cccc(Cl)c1 | -1% | · | -3%[59 µM] | -3% | · | -10%
Cc1ccc(CN2C(=O)C(O)(CC(=O)c3ccc(C)cc3)c3ccccc32)cc1 (centres undefined) | ? | · | 11µM* | 2% | · | -15%
COc1cccc(NC(=O)c2oc3ccccc3c2NC(=O)C23CC4CC(CC(C4)C2)C3)c1 | 6% | · | -26%[59 µM] | ? | · | -24%
Cc1ccc(-n2c(C)cc(/C=C3/C(=N)N4C(c5ccccc5)=CSC4=NC3=O)c2C)cc1 | ? | 4% | 1%[59 µM] | 2% | 1 | -12%
O=C(C1=C(O)C(=O)N(CCN2CCOCC2)C1c1ccc([N+](=O)[O-])cc1)c1cc2ccccc2o1 (centres undefined) | · | -29% | 40µM* | · | · | ·
SMILES | Tau fibril ThT | Sfp inh | G9a block | Tau FP inhib | Coupling enz | Tau fluor counter
CCSc1nccc(-c2nn(-c3ccc(C)cc3)ccc2=O)n1 | 1% | 7% | 79µM* | 5% | 0 | -7%
COc1ccc(NC(=O)c2noc3c2CCC3)cc1 | ? | 8% | ? | -1% | 1 | -17%
COc1ccccc1CNC(=O)C1CC(c2ccccc2C(F)(F)F)=NO1 (centres undefined) | 2% | 19% | 23%[59 µM] | 3% | 0 | -2%
CS(=O)(=O)Nc1ccc(Cc2ccc(NS(C)(=O)=O)cc2)cc1 | 9% | 12% | -22%[12.7 µM] | 0% | 3 | 0%
CCC1(c2ccccc2)NC(=S)N(c2ccc(C)cc2)N1 (centres undefined) | ? | 50µM* | ? | -5% | 3 | -15%
COc1ccccc1CN1CCNC(=O)C1=O | -4% | · | 6%[12.7 µM] | 5% | · | 3%
NCC1OC(n2cnc3c(=O)[nH]c(N)nc32)C(O)C1O (centres undefined) | -3% | 5% | · | -3% | 4 | -5%
N#Cc1ccccc1Cn1c(=O)n(CCCC(=O)NCc2ccc3c(c2)OCO3)c(=O)c2sccc21 | 0% | · | -34%[59 µM] | -4% | · | -1%
Cc1ccsc1C(=O)N1CCN(S(=O)(=O)c2cccc(F)c2)CC1 | · | · | 28µM* | · | · | ·
Cc1ccc(-n2cnnn2)cc1S(N)(=O)=O | 9% | · | -14%[59 µM] | -14% | · | 2%
O=C1COc2cc(S(=O)(=O)CCC(=O)NC3CCCCC3)c(Cl)cc2N1 | ? | · | -3%[59 µM] | 3% | · | -30%
O=[N+]([O-])c1ccc(N2CCN(S(=O)(=O)c3ccccc3)CC2)cc1NCc1cccnc1 | ? | 0% | ? | -1% | -3 | -20%
Cc1ccc(Cl)cc1Nc1nc(-c2sc(NC(=O)c3ccccc3)nc2C)cs1 | ? | -21% | · | 3% | 0 | ?
Cc1ccc(NC(=O)COC(=O)CCC(=O)c2ccc(C(C)(C)C)cc2)c([N+](=O)[O-])c1 | -14% | -8% | 11µM* | ? | 1 | -23%
O=C1C[C@@H](O)[C@@H](O)[C@H]2[C@@H]3C(=O)N(c4cccc(Oc5ccccc5)c4)C(=O)[C@@H]3CC[C@H]12 | -3%[11.5 µM] | -8% | · | -6%[11.6 µM] | -1 | -3%[11.6 µM]

Compound activity deposited in PubChem BioAssay by National Center for Advancing Translational Sciences (NCATS).
